From PubChem BioAssay (NCATS)
Inconclusive results are not listed. The source made the active and inactive calls. Calls come from the whole dose curve; as a rule, active = well fitted curve in the direction sought with a large enough effect; inconclusive = small, poorly fitted or top-dose-only effect, or another doubt; inactive = no such curve, though single readings can be large; an effect the other way counts as inactive or inconclusive.

Molecular target: ATP-dependent 6-phosphofructokinase (Trypanosoma brucei brucei) (UniProt O15648)
Sequence (O15648 whole entry, looked up): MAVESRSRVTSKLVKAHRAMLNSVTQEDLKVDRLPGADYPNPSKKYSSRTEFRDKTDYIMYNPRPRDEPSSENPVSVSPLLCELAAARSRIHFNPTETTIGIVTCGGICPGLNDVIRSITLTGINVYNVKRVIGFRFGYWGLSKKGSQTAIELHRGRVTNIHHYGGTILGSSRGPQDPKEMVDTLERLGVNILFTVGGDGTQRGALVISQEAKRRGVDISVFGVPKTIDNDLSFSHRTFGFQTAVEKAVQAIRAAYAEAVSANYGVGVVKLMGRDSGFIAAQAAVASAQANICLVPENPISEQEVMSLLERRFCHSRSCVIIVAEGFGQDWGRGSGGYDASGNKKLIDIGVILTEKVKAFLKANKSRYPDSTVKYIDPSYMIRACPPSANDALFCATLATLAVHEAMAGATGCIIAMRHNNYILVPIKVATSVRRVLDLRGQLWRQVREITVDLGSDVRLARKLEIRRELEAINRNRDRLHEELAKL
Experiment: qHTS Assay to Find Inhibitors of T. brucei phosphofructokinase: hit validation (AID 492961);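 note: luminescence reports ADP formed as PFK phosphorylates fructose-6-phosphate with ATP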
Settings: T. brucei PFK, ADP-Glo luminescence; series mostly up to 51.4 µM
In short: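 PFK 1.25 nM, F6P 0.5 mM, ATP 0.1 mM, MgCl2 5 mM, 0.1 M TEA pH 8.0, Tween20 0.01%, BSA 0.1%; 45 min RT. ADP-Glo two-step detection, luminescence. qHTS titration; curve fitting with curve-class categorization.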
With CCCCCCCCCC(=O)O[C@H]1CC[C@H]2[C@@H]3CCC4=CC(=O)CC[C@@H]4[C@H]3CC[C@]12C the outcome was “inactive”.
For O=C1Nc2ccc(Cl)cc2C(c2ccccc2)=NC1O (stereo not given), the outcome was “inactive”.
With CN1C(=O)CC(=O)N(c2ccccc2)c2cc(Cl)ccc21 the outcome was “inactive”.
With C[C@]12CCC(=O)C=C1CC[C@@H]1[C@@H]2CC[C@]2(C)C(=O)CC[C@@H]12 the outcome was “inactive”.
With CCC(C)(C)c1ccc(O)cc1 the outcome was “inactive”.
For CN1C[C@H](C(=O)N[C@]2(C)O[C@@]3(O)[C@@H]4CCCN4C(=O)[C@H](Cc4ccccc4)N3C2=O)C=C2c3cccc4[nH]cc(c34)C[C@H]21, the outcome was “inactive”.
In the case of Cc1nnc2n1-c1ccc(Cl)cc1C(c1ccccc1Cl)=NC2, the outcome is reported as “inactive”.
For O=c1oc2ccccc2c(O)c1Cc1c(O)c2ccccc2oc1=O, the outcome was “inactive”.
With COC1CC(=C(c2cccs2)c2cccs2)C[N+](C)(C)C1 (stereo not given) the outcome was “inactive”.
With O=C(Nc1ccc(Br)cc1)c1cc(Br)cc(Br)c1O the outcome was “inactive”.
With COc1cccc([C@@]2(O)CCCC[C@@H]2CN(C)C)c1 the outcome was “inactive”.
In the case of NC(=O)CS(=O)C(c1ccccc1)c1ccccc1 (stereo not given), the outcome is reported as “inactive”.
In the case of O=C(N/N=C/c1ccc([N+](=O)[O-])o1)c1cc([N+](=O)[O-])cc([N+](=O)[O-])c1O, the outcome is reported as “inactive”.
In the case of CCCCCCC(=O)CCCCCC/C=C/C[C@@H](O)[C@H](O)[C@@](N)(CO)C(=O)O, the outcome is reported as “inactive”.
In the case of Clc1ccc(C(c2ccc(Cl)cc2)C(Cl)(Cl)Cl)cc1, the outcome is reported as “inactive”.
In the case of Nc1ccc([As](=O)(O)O)cc1, the outcome is reported as “inactive”.
In the case of CC(C)=CC1C(C(=O)OCN2C(=O)C3=C(CCCC3)C2=O)C1(C)C (stereo not given), the outcome is reported as “inactive”.
With O=C1c2ccccc2C(=O)C1C(=O)C(c1ccccc1)c1ccccc1 the outcome was “inactive”.
With Oc1ccc(Cl)cc1 the outcome was “inactive”.
For O=C1c2ccccc2C(=O)c2ccccc21, the outcome was “inactive”.
For CC(C)NC(C)C, the outcome was “inactive”.
For NNc1ccccc1, the outcome was “inactive”.
In the case of NC(=O)c1cc([N+](=O)[O-])cc([N+](=O)[O-])c1, the outcome is reported as “inactive”.
In the case of COC(=O)C(c1ccccc1)C1CCCCN1 (stereo not given), the outcome is reported as “inactive”.
For C[C@]12CC[C@@H]3c4ccc(OC(=O)N(CCCl)CCCl)cc4CC[C@H]3[C@@H]1CC[C@@H]2O, the outcome was “inactive”.
With Clc1cccc(SC2CCNCC2)n1 the outcome was “inactive”.
With CN1CCC(O)(c2ccc(F)cc2)C(C(=O)c2ccc(F)cc2)C1 (stereo not given) the outcome was “inactive”.
In the case of CN1C(=O)NC(=O)C(C)(C2=CCCCC2)C1=O (stereo not given), the outcome is reported as “inactive”.

System: not listed separately
Experiment: Validation screen for small molecules that induce genotoxicity in human embryonic kidney (HEK293T) cells expressing luciferase-tagged ELG1 (AID 493106)
Settings: luminescence; series mostly up to 46.1 µM
In short: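 In this validation screen, increased ELG1-luciferase signal flags compounds causing genetic stress. HEK293T reporter cells are treated 16 hr (37 °C, 5% CO2), developed with ONE-Glo for 30 min at room temperature, and imaged on a CCD-based reader.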
With CC(=O)N1CCN(c2ccc(OC[C@H]3CO[C@](Cn4ccnc4)(c4ccc(Cl)cc4Cl)O3)cc2)CC1 the outcome was “inactive”.
For CC(C)C[C@H]1C(=O)N2CCC[C@H]2[C@]2(O)O[C@](NC(=O)[C@@H]3C=C4c5cccc6[nH]c(Br)c(c56)C[C@H]4N(C)C3)(C(C)C)C(=O)N12, the outcome was “inactive”.
For O=C(CCCN1CCC2(CC1)C(=O)NCN2c1ccccc1)c1ccc(F)cc1, the outcome was “inactive”.
With CC(C)c1cccc(C(C)C)c1O the outcome was “inactive”.

System: not listed separately
Experiment: Validation screen for small molecules that induce DNA re-replication in SW480 colon adenocarcinoma cells (AID 504364)
Settings: DNA re-replication phenotype (high-content imaging); series mostly up to 46.1 µM
In short: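 Hoechst-stained SW480 nuclei, imaged at 405 nm excitation after 48 hr compound exposure, were counted for elevated DNA content as the re-replication signal.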
With C[C@]12CCC(=O)C=C1CC[C@@H]1[C@@H]2CC[C@]2(C)C(=O)CC[C@@H]12 the outcome was “inactive”.
With O=C(CCCN1CCC2(CC1)C(=O)NCN2c1ccccc1)c1ccc(F)cc1 the outcome was “inactive”.
In the case of CC(C)c1cccc(C(C)C)c1O, the outcome is reported as “inactive”.
